From article PMC13494018
A number with no mark means an inactive call. The rule behind the calls is not given here.

Molecular target: CD276, Q5ZPR3
Sequence (Q5ZPR3 whole entry): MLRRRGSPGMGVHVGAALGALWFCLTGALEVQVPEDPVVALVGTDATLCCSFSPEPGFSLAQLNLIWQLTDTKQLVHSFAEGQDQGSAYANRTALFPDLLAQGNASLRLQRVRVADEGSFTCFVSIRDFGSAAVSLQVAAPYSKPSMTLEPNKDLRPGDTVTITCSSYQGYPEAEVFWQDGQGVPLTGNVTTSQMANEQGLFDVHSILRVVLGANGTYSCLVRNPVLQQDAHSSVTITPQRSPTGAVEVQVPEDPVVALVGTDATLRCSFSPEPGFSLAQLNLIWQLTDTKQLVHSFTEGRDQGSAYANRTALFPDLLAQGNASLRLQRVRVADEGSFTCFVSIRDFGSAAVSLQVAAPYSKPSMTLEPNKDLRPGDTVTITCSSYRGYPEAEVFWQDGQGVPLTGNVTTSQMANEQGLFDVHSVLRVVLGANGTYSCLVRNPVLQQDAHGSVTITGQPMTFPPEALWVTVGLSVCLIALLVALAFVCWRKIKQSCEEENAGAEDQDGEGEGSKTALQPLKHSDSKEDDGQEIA

Binder | binding in a display sort
design_486_d4f32670-1303-4d79-8413-1b14cb3eff50_1679_dldesign_0_cycle1_af2pred (protein) AAAAKAKVQAAAAKALAEAKKTAAEAKTLTPEEATALLQATAADAIRQAAEYGKLDPEVAGSALVEVVKLLAEARRAVAA | not found
design_486_d4f32670-1303-4d79-8413-1b14cb3eff50_1718_dldesign_0_cycle1_af2pred (protein) MSAGEIALANTRAVAKQLIAAGKELGTEEEARKKAEEAIAKVEELAKKGPAGAAEAMKITVEMMKELDKVSKAVEEAE | not found
design_486_d4f32670-1303-4d79-8413-1b14cb3eff50_1885_dldesign_0_cycle1_af2pred (protein) MEEAGEIVERAEEVYKRAKEAAEENAKRNPEKKEEIKKLYEEAVALIQKSLALASQGALEGNQELLKEAKKKLEEAEKVAKEIEKL | not found
design_486_d4f32670-1303-4d79-8413-1b14cb3eff50_1967_dldesign_0_cycle1_af2pred (protein) DAEVEKLQAQIRTAGLILMASSSPEKAEEALKRTKEAVELAKKNPEEGLKLAEEIAEEAKKVGTPEQAAVIDSVFK | not found
design_486_d4f32670-1303-4d79-8413-1b14cb3eff50_2004_dldesign_0_cycle1_af2pred (protein) KKAEILAAGNALVVELLAEAEKAAKAAKAAGDPEAANQALVEAAKGAAKIHALMVKGAPVEELKKEAEAAKKKIKALAE | not found
design_486_d4f32670-1303-4d79-8413-1b14cb3eff50_2076_dldesign_0_cycle1_af2pred (protein) AALVGEAMVLLAEVAAAGPPEVRAKASAAIAALAAGDLETALKLAKEAAELLKKAGKEYEPAAKKAEEAAKLLKEAAAAAA | not found
design_486_d4f32670-1303-4d79-8413-1b14cb3eff50_2148_dldesign_0_cycle1_af2pred (protein) GSAAYEFAKEAIERALKAAEELKKLDPEEGKKLIEKVEKLKKELEANKDNAQKAARIAIEALQIEQEAQQKIAALKAA | not found
design_486_d4f32670-1303-4d79-8413-1b14cb3eff50_2179_dldesign_0_cycle1_af2pred (protein) AQEANDLLAETLETLREGQAAAKELGDEEARLKLVELANKSMTLASQAVAAGGDQELLDKAKEYHAELKKLAKEVKEKA | not found
design_486_d4f32670-1303-4d79-8413-1b14cb3eff50_2359_dldesign_0_cycle1_af2pred (protein) DAAKEFAENYEKAAEYVSQIYAKDPAAGEEMQKVLTAKTAEASKLAIAGDLAGAAKVMKEALEIAKKKLEEL | not found
design_487_778f5c6d-c470-43b8-8f82-464af6177e08_89_dldesign_0_cycle1_af2pred (protein) SEAEKEAEKAEKLVEELRANPKVPLEKAKELAKAIQELAKLDPEKGAEMASKAVAVILEKGKEIPGETINAILTGVSKAHAIINA | not found
design_487_778f5c6d-c470-43b8-8f82-464af6177e08_100_dldesign_0_cycle1_af2pred (protein) MDKEQVYETAAKMLEEGAELVKAGEETKPAGLAKAKAAALLVLGVDPEVGEKVLKLVEEAEKADQEKAAKLIEEAAKLVKE | not found
design_487_778f5c6d-c470-43b8-8f82-464af6177e08_256_dldesign_0_cycle1_af2pred (protein) GEALEKAKEYEKEANEAAAKGKATTPAEGALYFLKAAALYAKAAEEYKKAGDEKNAKEAEAKAKEATANMIALSKQAIAA | not found
design_487_778f5c6d-c470-43b8-8f82-464af6177e08_310_dldesign_0_cycle1_af2pred (protein) AAVLSPEQAGGTFRALATSIRLAAEAGDLDSAEALAAAGLQLAENQPAVAPLVNKAKEEAAKLTPKEAALKLADAFEQAGDALLA | not found
design_487_778f5c6d-c470-43b8-8f82-464af6177e08_420_dldesign_0_cycle1_af2pred (protein) AEEKIKEANRLFQEGARKMVQGLQLAAQGKKEEAEKELTEAIELFTKASKLAKEAGDERLAESAEKAAKEAKAQLAAVKAA | not found
design_487_778f5c6d-c470-43b8-8f82-464af6177e08_421_dldesign_0_cycle1_af2pred (protein) SDAKLAVEAARSAAIAAIELAKQGAWQGAELARQNMKKAAEKALKLGAADPSVKEEVEKEVNAIVKETDAALAAEKAAR | not found
design_487_778f5c6d-c470-43b8-8f82-464af6177e08_452_dldesign_0_cycle1_af2pred (protein) EEERIQRIAEQVEELIKTAEEALATGTAAGKQAAKQLALAAATVLSSVDPELGAKVKEVAKTGTAEEAIKAAKEALEEIKKK | not found
design_487_778f5c6d-c470-43b8-8f82-464af6177e08_501_dldesign_0_cycle1_af2pred (protein) MDRAVEIAVASLKHAVKQAIAAAEKIDPELAKKVEEEGKKKIEEAAASDSATAVEIAIEALKKLSELSKKARA | not found
design_487_778f5c6d-c470-43b8-8f82-464af6177e08_509_dldesign_0_cycle1_af2pred (protein) GEAFSKEALEKGKEAAKKAEESTDPEAKTLYIKAASNYYGAAALALSPESAPLAKERAAKGDEYRAKADAL | not found
design_487_778f5c6d-c470-43b8-8f82-464af6177e08_560_dldesign_0_cycle1_af2pred (protein) GAAKLAQGALNMAKAQLAYLEKALAAGAADPANAAAYKAKAKEALEQLKTFATAATLVDPAAAPEGDAILKEAEAKYKALSAAIAAA | not found
design_487_778f5c6d-c470-43b8-8f82-464af6177e08_613_dldesign_0_cycle1_af2pred (protein) EEAEKERARAIIEKASAKLDALAAEAEERDPALGAQARALRDSLAATAQTYIETGSPTGRAGLNSLAAFLA | not found

Binder | binding in a display sort
design_487_778f5c6d-c470-43b8-8f82-464af6177e08_620_dldesign_0_cycle1_af2pred (protein) GAKSKALQKLFQQANELHKLAIAAKKPEAKKIYNEAAGTALDFAEKAQAGGDEEAEKLAKEAEKIAKEAKEKALAIE | not found
design_487_778f5c6d-c470-43b8-8f82-464af6177e08_718_dldesign_0_cycle1_af2pred (protein) MKKEEAIRALAAAAARAAKLAVDPRTAAVANKALEVVVSAMEEVEASEDEEEAVEIAEKALAEADKLLAEAAKAA | not found
design_487_778f5c6d-c470-43b8-8f82-464af6177e08_749_dldesign_0_cycle1_af2pred (protein) GAEEALLAEARALLARAQGLLIEAAKQLKTDPAAAIKLAEEAKKLAEKAKELAKKLGRRGPGLQAMADAVIDSAKALKAQAEAAL | not found
design_487_778f5c6d-c470-43b8-8f82-464af6177e08_816_dldesign_0_cycle1_af2pred (protein) GSMEELAKLRAEAEEKLAAAQAVVERPAETVTLEELNAALAQAVEAARLFQEVGDRELLAEAFRVAATLAARAVEVAA | not found
design_487_778f5c6d-c470-43b8-8f82-464af6177e08_901_dldesign_0_cycle1_af2pred (protein) DELEKKIKEELEKAKEYLKKGKELFEAGKYKEAAAEFEKAIEYASKAMELAAEAGPKYNKYGVEASKVANEAYKLRQQALAK | not found
design_487_778f5c6d-c470-43b8-8f82-464af6177e08_920_dldesign_0_cycle1_af2pred (protein) ESVREAARKVKELAEALAAQAKAAGDEEAAKLAEEAAKLAEEAEKKAEEDPEEAKRLIVEALRLLNRAFALLVAAS | not found
design_487_778f5c6d-c470-43b8-8f82-464af6177e08_978_dldesign_0_cycle1_af2pred (protein) KSPTEQVAEYAAKVRAKAPKGEEIARLLFSYNAAYQADPAKGKEKEKELKALAKENPEAKEYVEAAVAAVKA | not found
design_487_778f5c6d-c470-43b8-8f82-464af6177e08_1035_dldesign_0_cycle1_af2pred (protein) VEEIVERVNAALARATRAALAGGPEAAARTAELMRRAAEAVRLAREDPEAGKKIADEVEAEVDALLAAVA | not found
design_487_778f5c6d-c470-43b8-8f82-464af6177e08_1075_dldesign_0_cycle1_af2pred (protein) AAAEEAKKLVKEAKALLKAAEATGNLALAQAALEKALEAIALGAEVNKERPLPVAVEAVRLAGRAYALVRQLTA | not found
design_487_778f5c6d-c470-43b8-8f82-464af6177e08_1099_dldesign_0_cycle1_af2pred (protein) AAEEVAKKFAKAVLRIALKQIDENAADPELVKKIADNAVKLLNSLSDGAAVAKAEAEKIKAHAEATIAKAKAAKA | not found
design_487_778f5c6d-c470-43b8-8f82-464af6177e08_1105_dldesign_0_cycle1_af2pred (protein) AAQLALARATLIAAADSLERLAAQAGPAYAPVAAEAAALRAAAEAGTLTADEANAALGRLLDQMEAISAEIR | not found
design_487_778f5c6d-c470-43b8-8f82-464af6177e08_1117_dldesign_0_cycle1_af2pred (protein) MNVEEAKAQIEALMNRARGYFMRGAALAGTPEGAALNAKGAALLAEAEALAKEAGPEAQKVFAELKAKMDAAVNAVAN | not found
design_487_778f5c6d-c470-43b8-8f82-464af6177e08_1129_dldesign_0_cycle1_af2pred (protein) AEELRERMKKSADGAIEVINDLTAYGIAHPEHAALARAALTGLGTNMIAAAAANPVSKELAEKLAAALTAATAAIDAA | not found
design_487_778f5c6d-c470-43b8-8f82-464af6177e08_1130_dldesign_0_cycle1_af2pred (protein) MTTEETARQQRENVEQVGRVAGLPEQAAELARAMEERAIREGLSNEEIIAEASRLSAQINRQALAAAQAA | not found
design_487_778f5c6d-c470-43b8-8f82-464af6177e08_1159_dldesign_0_cycle1_af2pred (protein) DTAAALAAAAAAAAALAKADPALAPAALAITQANLAAILDLAEETKAANPEVPAAVGETFNTAITTASTAYATALKLAQ | not found
design_487_778f5c6d-c470-43b8-8f82-464af6177e08_1277_dldesign_0_cycle1_af2pred (protein) EKEEAKKKAEELLKEIKKLAKEAAASDAETANKYLAKAVETAKELYELAKKIGEEGKELAKEANAALAAAAKAAMDKVQ | not found
design_487_778f5c6d-c470-43b8-8f82-464af6177e08_1334_dldesign_0_cycle1_af2pred (protein) AGGYAVLAQNTLARARALAAQGPAALPEIEAQARILQQVAEAAAQAGDAEGAATAAANAEQARALAEEARRA | not found
design_487_778f5c6d-c470-43b8-8f82-464af6177e08_1347_dldesign_0_cycle1_af2pred (protein) AAEAETQAALAQLQATMHELMRIAAQALALGDAELAQEALEAVVKGQEGLADPSIVKATAEEVSAARERLRARVEALRAA | not found
design_487_778f5c6d-c470-43b8-8f82-464af6177e08_1348_dldesign_0_cycle1_af2pred (protein) AEKKREEAKKLVEEAKKLAEKGDFEKAVEKLREAVALDPSVIGEALEAVKVIAEKNPAAAPAASLAIIRAAQEA | not found
